# Bioassay records (PubChem)
# HepG2 viability – kills HepG2 cells in TGF-b inhibitor counter-screen; HepG2 CAGA-GFP viability, ATP luminescence, 18 h; Potency, µM (doses to about 46.1 µM), without a hit: at the highest dose activity change, negative = cytotoxicity, most hits filed as cytotoxic; 410,000 compounds, 0.76% hits; AID 588856; note: potency is the fitted concentration of half-maximal effect
#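 CellTiter-Glo luminescence gave cytotoxicity after 18 hours at 37 degrees C. The cells were HepG2 CAGA-GFP in 1% FBS DMEM, stimulated with 500 pg/mL TGF-beta after compound addition. %Activity was normalised to no-cell wells (complete cell-killing) and DMSO (no toxicity), and curves were fitted and classified.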
# TDP1 cell noCPT – qHTS for Inhibitors of human tyrosyl-DNA phosphodiesterase 1 (TDP1): qHTS in cells in absence of CPT. DT40 Tdp1-/- hTDP1 cells, no CPT, ATP luminescence, 48 h. Potency, µM (titrated, usually from 46.2 µM), inactives show at the highest dose activity change, negative = growth inhibition, hits mostly inhibitors. 420,000 compounds, 15% hits. AID 686978, 2013; note: potency is the fitted concentration of half-maximal effect; % is set by controls: 0 for no effect and ±100 for the full control effect; nearly all actives have a fitted effect of over 55% in size
#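 Compound effects on proliferation are scored in DT40 Tdp1-/-;hTDP1 cells in the absence of CPT. ATP levels (CellTiter-Glo luminescence) are recorded after a ≥48 hr, 37 °C incubation.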
# TDP1 cell CPT – DT40-hTDP1 cell growth loss with CPT; chicken DT40 Tdp1-/-;hTDP1 cells + 20 nM CPT, ATP luminescence, 48 h; Potency, µM (highest dose often 46.2 µM), inactives show at the top dose activity change, negative = growth inhibition, actives largely listed as inhibitors; 420,000 compounds, 12% hits; note: potency is the fitted concentration of half-maximal effect; % is set by controls: 0 for no effect and ±100 for the full control effect; nearly all actives have a fitted effect of over 55% in size
#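 Cell growth measured by CellTiter-Glo luminescence after a minimum 48 h, 37 C compound exposure with 20 nM CPT in Tdp1-knockout DT40 cells stably expressing hTDP1, seeded 400/well; qHTS titration format.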
# TDP1 inh – inhibitors of human tyrosyl-DNA phosphodiesterase TDP1; Q9NUW8; recombinant TDP1, AlphaScreen DNA substrate cleavage; Potency, µM (titrated, usually from 130 µM), without a hit: at the highest dose activity change, negative = inhibition, actives largely listed as inhibitors; 350,000 compounds, 0.28% hits; note: potency is the fitted concentration of half-maximal effect; % is set by controls: 0 for no effect and ±100 for the full control effect; nearly all actives have a fitted effect of over 40% in size
# Target sequence (Q9NUW8 whole entry, looked up): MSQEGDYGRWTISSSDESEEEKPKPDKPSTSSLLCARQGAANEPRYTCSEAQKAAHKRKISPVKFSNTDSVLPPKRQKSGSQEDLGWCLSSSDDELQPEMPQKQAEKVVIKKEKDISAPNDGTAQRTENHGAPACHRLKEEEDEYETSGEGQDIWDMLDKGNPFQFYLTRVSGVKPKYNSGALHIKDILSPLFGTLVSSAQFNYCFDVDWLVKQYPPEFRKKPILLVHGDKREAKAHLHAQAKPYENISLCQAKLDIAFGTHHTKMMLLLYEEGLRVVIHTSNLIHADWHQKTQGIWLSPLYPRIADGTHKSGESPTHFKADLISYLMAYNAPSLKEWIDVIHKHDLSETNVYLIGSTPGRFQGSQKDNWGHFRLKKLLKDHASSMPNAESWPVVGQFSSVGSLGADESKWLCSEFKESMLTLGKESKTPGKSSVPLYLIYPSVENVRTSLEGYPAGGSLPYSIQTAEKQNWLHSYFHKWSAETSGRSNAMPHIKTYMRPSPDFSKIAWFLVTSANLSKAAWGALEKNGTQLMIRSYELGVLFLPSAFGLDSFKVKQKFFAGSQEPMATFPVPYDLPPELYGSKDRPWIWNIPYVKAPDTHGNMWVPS
#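 Enzyme-compound mixtures sat 15 min at room temperature, followed by a 5 min reaction with 15 nM final substrate and 10 min with AlphaScreen beads. Recombinant human Tdp1 was used at 1 nM final.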
# TGFb SMAD3 inh – blocks TGF-b signaling | 410,000 compounds, 1.2% hits | AID 588855 | Potency, µM (series often up to 46.1 µM), for the others: top-dose activity, negative = inhibition, most hits filed as inhibitors | HepG2 CAGA-GFP TGF-b/SMAD3 reporter, GFP fluorescence, 18 h; TGF-beta stimulated, 500 pg/mL final; note: potency is the fitted concentration of half-maximal effect; % is set by controls: 0 for no effect and ±100 for the full control effect; nearly all actives have a fitted effect of over 65% in size
#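 GFP signal (ex488/em500-530) from TGF-beta-stimulated HEPG2 CAGA-GFP cells, 500 pg/mL final, 18 h at 37 degrees C in DMEM plus 1% FBS, normalized to unstimulated and DMSO-stimulated controls.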
# IL-1B inflam inh – inhibitors of inflammasome signaling (IL-1 beta secretion); activity change, % at 57.5 µM; AID 743279; 360,000 compounds, 4.7% hits; THP-1 LPS/ATP IL-1B secretion, AlphaLISA, 16 h; active compounds read low; in the data active = activity change below about -50%; inconclusive = mostly about -30% to -49%; note: % is set by controls: 0 for no effect and ±100 for the full control effect
#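 Secreted IL-1B measured by AlphaLISA bead assay after 16 h compound exposure of THP-1 cells; compounds (final up to 57.5 uM) added 1 h before LPS (250 ng/mL) and ATP (1.25 mM) stimulation; lower signal means less secretion.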
# * marks the source's active call; other numbers are inactive results; u = inconclusive; x = no result shown; [ ] = remark or other dose. A selection: hits, their analogues and other compounds. The true share with any hit is near 18%. Unless noted, calls come from the whole dose curve; as a rule, active = well fitted curve in the direction sought with a large enough effect; inconclusive = small, poorly fitted or top-dose-only effect, or another doubt; inactive = no such curve, though single readings can be large; an effect the other way counts as inactive or inconclusive.
SMILES,HepG2 viability,TDP1 cell noCPT,TDP1 cell CPT,TDP1 inh,TGFb SMAD3 inh,IL-1B inflam inh
CCCCCCCCCCCCC/C=C/[C@@H](O)C(CO)NC(C)=O (some centres not stated),x,x,x,-3%,x,x
C=CCOC(=O)N[C@H](c1ccco1)C(C(C)=O)C(C)=O,x,x,x,-5%,x,x
COc1ccc(/C(=C/Nc2cccc(Br)c2)C(C)=O)cc1OC,-3%,u,-3%,6%,8%,-84*
CN1CCN(c2cc(N3CCc4ccccc4C3)c(F)cc2[N+](=O)[O-])CC1,16µM*,21µM*,16µM*,7%,u,-51*
Cc1ccc(Cl)c(NC(=O)CCl)c1Cl,3%,u,u,12%,5%,-91*
CCOc1ccc(N2CC(C(=O)Nc3cccc(S(=O)(=O)N4CCCCC4)c3)CC2=O)cc1 (configuration not stated),-4%,u,-22%,3%,u,-2
Cc1cc(C)cc(NC(=O)C(Sc2ncnc3ccccc23)c2ccccc2)c1 (configuration not stated),-7%,u,u,-3%,3%,-58*
CCOc1ccc(S(=O)(=O)NCCc2csc3nc(-c4cccc(C)c4)nn23)cc1,-14%,18µM*,u,3%,-9%,x
Cn1c(N2CCN(C(=O)Nc3ccc(C(F)(F)F)cc3)CC2)nc2ccccc21,-43%,21µM*,18µM*,1%,-15%,-13
O=NN(C(=O)NCc1cccnc1)C1CCCCC1,-4%,0%,-21%,x,21%,9
Cc1cc(C)nc(N/N=C/c2ccccc2OCC(=O)O)n1,-2%,23%,-2%,x,4%,-7
CCOC(=O)N1CCN(S(=O)(=O)c2ccc(C(=O)N(CCN(C)C)c3nc4ccc(Cl)cc4s3)cc2)CC1,-35%,-2%,-23%,9%,-16%,-21
COCCNC(=O)Cn1nc(C)c([N+](=O)[O-])c1C,1%,-3%,5%,0%,10%,-4
Cc1c(C(=O)O)sc2nc(-c3cccs3)cc(C(F)(F)F)c12,-16%,u,-13%,-3%,4%,-10
Cc1cc(C(=O)CSc2nn(-c3ccccc3)c(=S)s2)c(C)n1Cc1ccco1,-9%,u,u,3%,-5%,-7
Fc1cc(F)c2nc(N3CCCCC3)sc2c1,-5%,-11%,-15%,1%,2%,-20
CC(C)(C)c1ccc(C(=O)N2CCC2(C)C(=O)NCCC#N)cc1 (configuration not stated),6%,u,u,x,8%,u
O=S1(=O)CCN(Cc2ccncc2)CC1,3%,2%,-5%,x,9%,8
COc1ccc(OC2C(=O)N(Cc3ccc4c(c3)OCO4)C2c2cccs2)cc1 (configuration not stated),-27%,u,u,2%,u,-81*
CCc1nnc(NC(=O)c2nc(S(=O)(=O)Cc3ccccc3)ncc2Cl)s1,-95%,18µM*,18µM*,3%,u,-100*
Clc1ccc(C[n+]2csc3ccccc32)cc1,-29%,0.52µM*,0.41µM*,8%,u,-110*
COCCCNC(=O)C[C@H]1C[C@H](C(=O)N2CCCCC2)[C@@]2(CCc3ccccc3)c3[nH]c4ccc(Cl)cc4c3CCN2C1=O,4%,4.6µM*,8.2µM*,1%[56.1 µM],19%,-17
COc1ccccc1-c1cc(NC(C)=O)c2ncc(-c3ccc(S(C)(=O)=O)cc3)n2c1,3%,u,u,x,-22%,-2
COc1cc(CNC(=O)CSCc2nc3cccnc3n2C2CCCCC2)cc(OC)c1OC,-2%,u,u,3%,1%,x
O=C(CSCc1cnn(-c2ccccc2)c1-n1cccc1)Nc1ccc(F)cc1F,-43%,18µM*,u,3%,u,x
SMILES,HepG2 viability,TDP1 cell noCPT,TDP1 cell CPT,TDP1 inh,TGFb SMAD3 inh,IL-1B inflam inh
Cc1ccc([C@H]2C[C@@H](O)[C@H](n3cc(-c4ccc(F)cc4)nn3)CN2C(=O)c2cccs2)cc1,-30%,15µM*,u,x,-16%,-19
OC(c1cccc(Cl)c1)c1nc(-c2cccc3cccnc23)cs1 (configuration not stated),-13%,-27%,u,x,-17%,-2
CC(C)(C)c1ccc(C(=O)N2CCC3(CC2)CC3C(=O)NCCc2ccccn2)cc1 (configuration not stated),x,-29%,-8%[9.04 µM],x,x,x
COCCCNC(=O)c1cnc2sc(N3CCCCC3)nn2c1=O,-13%,-12%,-7%,3%,-18%,x
Cc1ccc(NS(=O)(=O)c2ccc(Cl)nc2)c(C)c1,-1%,-19%,u,-13%,27%,11
CC(=O)Nc1ccc(Nc2nnc(-c3ccc(O)cc3)c3ccccc23)cc1,9%,0%,-3%,x,10%,-26
COc1ccc(C(=O)Nc2ccncc2)c(OC)c1,7%,-26%,3%,6%,0%,-15
CCOc1ccc(C(=O)Nc2nc3ccccc3[nH]2)cc1OCC,-29%,8.2µM*,21µM*,6%,u,31
CCOc1ccc(C(=O)Nc2ccc3oc(-c4ccc5ccccc5c4)nc3c2)cc1,-11%,u,3.7µM*,2%[2.28 µM],-2%,x
CCN1CCCC1CNC(=O)c1cc([N+](=O)[O-])c(N(C)C)cc1OC (configuration not stated),5%,19%,2%,x,3%,33
COc1ccc(NC(=O)CCCc2nnc3n(CCC(C)C)c(=O)c4sccc4n23)cc1Cl,-30%,21µM*,u,5%,u,x
CC1(C)Cc2c(cnn2-c2ccccc2)C(NC(=O)CCN2CCCC2=O)C1 (configuration not stated),1%,-26%,-16%,1%,-7%,1
O=C(NCCc1cccs1)C1CC(c2cccc(F)c2)=NO1 (configuration not stated),-15%,-10%,2%,-4%,-5%,17
O=[N+]([O-])c1cc(F)c(N2CCCCC2)cc1N1CCOCC1,37%,-24%,u,5%,-9%,0
C=CCC1(O)C=CCC2C3C4C(OC(C)(C)C)C2C1C34 (configuration not stated),x,x,x,6%[21 µM],x,x
COc1ccc(OC)c(CCNC(=O)c2cc3cccc4c3n2CC(C)S4)c1 (configuration not stated),-35%,5.2µM*,5.8µM*,6%,0%,x
Cc1ccc(SCc2nc(-c3ccc(C(=O)NCC(C)c4ccccc4)cc3)oc2C)cc1 (configuration not stated),-32%,6.5µM*,8.2µM*,3%,-2%,x
COc1ccc(C=NNC(=S)NN=Cc2ccc(OC)c(OC)c2)cc1OC,-11%,12µM*,7.3µM*,x,-1%,-17
